Assay outcomes as filed in PubChem.
This is a sample that favours compounds with a hit; in the whole collection about 2% have one here.
TLR4-MyD88 inh – inhibitors of human TLR4-MyD88 binding; inhibition, % at 10 µM; Toll-like receptor 4 (Homo sapiens), O00206; Cell-based TLR4-MyD88 binding inhibition assay; AID 811, 2007; 16,000 tested, 0.06% active; in the data active = inhibition above about 45%
KOR antag MB – antagonists of human kappa opioid receptor OPRK1, Maybridge library. Kappa-type opioid receptor (Homo sapiens), P41145. inhibition, % at 9 µM. 16,000 tested, 0.4% active. OPRK1 cells, antagonist mode, fluorescence readout. AID 652031, 2013; in the data active = inhibition above about 50%
Target sequence (P41145 whole entry, looked up): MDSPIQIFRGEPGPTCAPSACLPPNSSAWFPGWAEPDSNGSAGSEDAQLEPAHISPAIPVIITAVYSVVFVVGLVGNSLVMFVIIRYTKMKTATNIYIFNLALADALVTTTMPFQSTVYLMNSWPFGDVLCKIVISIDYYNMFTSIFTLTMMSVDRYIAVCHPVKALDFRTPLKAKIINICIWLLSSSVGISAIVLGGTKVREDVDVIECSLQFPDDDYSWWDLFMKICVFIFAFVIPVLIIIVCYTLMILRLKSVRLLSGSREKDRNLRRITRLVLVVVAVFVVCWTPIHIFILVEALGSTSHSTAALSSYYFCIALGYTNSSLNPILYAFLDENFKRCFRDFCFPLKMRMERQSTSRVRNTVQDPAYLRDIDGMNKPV
S1P1 ag – activates the human S1P1 receptor; AID 1044, 2008; Sphingosine 1-phosphate receptor 1 (Homo sapiens), P21453; activation, % at 4.5 µM; S1P1 agonist cell-based reporter assay; 16,000 tested, 1.5% active; in the data active = activation above about 80%
The depositor's hits bear a star; nt = no result shown.

SMILES	TLR4-MyD88 inh	KOR antag MB	S1P1 ag
O=S(=O)(Nc1ccc(Cl)cc1)c1ccc(-c2cc(C(F)(F)F)on2)s1	-3.8	4.4	24.8
Cc1nnc(SCc2ccc([N+](=O)[O-])cc2)s1	3.3	2.1	-1.6
Cc1ccc(C)n1-c1ccc(OC(F)(F)F)cc1	-14.0	-1.9	3.5
COc1ccc(CCN2CC(C(=O)O)CC2=O)cc1OC (centres undefined)	-1.6	-5.1	-12.4
CCOC(=O)CSC(=S)Nc1ccccc1OC	-6.9	8.0	8.2
O=S(=O)(c1cc(Br)c(Br)s1)N1CCCCC1	4.1	16.3	34.2
COc1ccc(/C=N/NS(=O)(=O)c2ccc(Cl)cc2)cc1OC	8.2	-8.3	26.9
O=[N+]([O-])c1ccc(-c2csc(-c3ccc(-c4cccs4)s3)n2)cc1	5.7	7.4	13.1
O=C1c2ccccc2-c2c1c1ccccc1c(=O)n2Cc1ccc2c(c1)OCO2	0.1	-23.2	-7.0
O=S(=O)(Nc1cc(C(F)(F)F)ccc1F)c1cc(C(F)(F)F)ccc1Cl	-9.1	14.4	85.5*
Nc1ccc(C(F)(F)F)cc1N	-2.9	-6.1	3.8
COc1ccc(Oc2cccc(Cl)c2CNC(=O)NS(=O)(=O)c2ccc(C)cc2)cc1	5.5	-2.5	19.7
Cc1nnsc1C(=O)Nc1ccccc1SCc1cccc(C(F)(F)F)c1	9.3	-25.7	88.2*
CC1CCCN(c2ccc([N+](=O)[O-])cc2)C1 (centres undefined)	8.7	-0.3	7.7
Cc1[nH]n(C)c(=O)c1N=Nc1ccc(C(C)C)cc1	2.1	-3.4	101.7*
O=c1[nH]nc(SCc2csc(-c3ccccc3)n2)n1Cc1ccco1	3.9	14.2	21.1
O=C(CCc1nc(-c2ccc(Cl)cc2)no1)Nc1ccc(C(F)(F)F)cc1	1.2	-0.2	4.2
Cc1cc(C)c(C(=O)Nc2cccnc2)c(CC(C)(C)C(=O)O)c1	1.9	13.5	81.7*
O=[N+]([O-])c1ccc(-c2ccc(-c3ccc([N+](=O)[O-])cc3)o2)cc1	7.9	45.0	65.8
O=C1/C(=C/c2cccs2)CC/C1=C\c1cccs1	6.4	4.1	81.2*
COc1ccc(NCCC#N)cc1	8.2	14.3	-9.2
CCn1c2ccccc2c2cc(N3C(=O)C=CC3=O)ccc21	19.2	-0.5	110.3*
Cc1noc(/C=C/c2ccco2)c1[N+](=O)[O-]	-0.3	16.8	4.8
CN(C)C(=S)NC(Cc1ccccc1)c1ccccc1 (centres undefined)	-3.4	-15.0	7.6
O=C(c1cccs1)N1CCCN(Cc2cccc3ccccc23)CC1	16.9	-1.3	2.8
SMILES	TLR4-MyD88 inh	KOR antag MB	S1P1 ag
Cn1[nH]c(C(F)(F)F)c(/C=N/Nc2ccc([N+](=O)[O-])cc2)c1=O	-15.4	3.4	-2.0
O=[N+]([O-])c1ccc(Sc2nc3ccccc3[nH]2)c(Cl)c1	2.7	11.0	15.5
FC(F)(F)c1ccc(-n2ccnc2)nc1	4.6	-6.6	-4.3
COc1cc(C=N/C(C#N)=C(/C#N)NCC(C)(C)C)cc(Br)c1O	-17.2	-17.3	-24.6
CC(=O)Nc1ccc(CC(C#N)C#N)cc1	-4.0	11.5	-19.1
S=C(SCc1ncon1)N1CCCC1	10.1	-11.4	83.1*
O=C(O)C(F)(F)C(F)(F)C(=O)NCc1cccc(Cl)c1	-2.9	50.5*	-7.1
Cc1nnsc1C(=O)Nc1ccc(-n2nc(C(F)(F)F)cc2C(F)(F)F)cc1	nt	-3.7	98.7*
Clc1ccc(CSc2nnc(-n3cccc3)s2)cc1	0.1	-12.9	80.3*
COc1ccc(CC(C)=C(C#N)C#N)cc1OC	6.8	24.8	-10.1
O=C(CSc1ccccn1)Nc1ccccc1Sc1nccc(C(F)(F)F)n1	11.4	4.6	83.7*
COc1ccccc1C1CCN(Cc2ccc3c(c2)CCC(C)(C)O3)CC1	-2.2	75.2*	-2.0
CSc1c(-c2ccccn2)c(N)nn1C(=O)c1cccs1	-0.3	3.9	-5.0
Clc1ccc(N=Cc2ccc(-c3cccs3)s2)cc1	2.8	12.0	0.1
CC(=O)Nc1cccc(OCCCNS(=O)(=O)c2cccc3nonc23)c1	-4.0	-2.0	12.0
COc1ccc(N=Nc2cc(C)c(O)c(CN3CCCCC3)c2)cc1	8.8	23.8	101.4*
Cc1ccsc1/C=C/C(=O)O/N=C(\N)c1ccc(C(F)(F)F)cc1	nt	5.6	100.1*
CN(C)c1cc(NC(=O)Nc2ccccc2)c2ccccc2n1	0.0	56.7*	-0.7
O=S(=O)(Nc1ccc2c(c1)OCCO2)c1csc(-c2cc(C(F)(F)F)on2)c1	6.0	3.4	82.3*
CC(C)(C)S(=O)(=O)CC(N)=S	-1.6	13.9	-12.1
CC(C)c1ccc(NC(=O)CSc2ncc3c(n2)CC(C)(C)CC3=O)cc1	8.8	-10.8	1.4
Cc1c(C)c(C)c(C(=O)c2ccccc2C(=O)NN)c(C)c1C	-7.4	-16.3	81.0*
